Shown are actives, neighbours in structure and some others; about 7.4% of the full set was active somewhere.
HEK293 viab: cell viability loss counter-screen | 150,000 compounds, 0.12% hits | HEK-293-SNCA-luc viability, GF-AFC fluorescence, 24 h | Potency, µM (top dose mostly 57.1 µM), usual class: cytotoxic; further: nearly all actives have a fitted effect of over 30% in size
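HEK-293-SNCA-luc cells (1500/well) plated 24 h, then exposed 24 h to a dilution series; GF-AFC added 30 min at 37C, fluorescence 405/540 nm; normalised to medium-only and DMSO wells, Hill fit.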
HEK293 tox: kills HEK 293 cells; HEK 293 viability, ATP luminescence (CellTiter-Glo), 48-72 h; Potency, µM (highest dose often 115 µM), most hits filed as inhibitors; AID 1345083; 94,000 compounds, 6.6% hits; further: nearly all actives have a fitted effect of over 60% in size
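CellTiter-Glo luminescence (cellular ATP) was read after 48 or 72 hr of compound exposure at 37 degree Celsius. Cells were HEK 293 plated at 250 cells/well.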
NIH3T3 tox: cytotoxic compounds in NIH 3T3 cells | AID 1345082 | Potency, µM (highest dose often 96.7 µM), most hits filed as inhibitors | 94,000 compounds, 4.3% hits | NIH 3T3 viability, CellTiter-Glo ATP luminescence, 48-72 h; further: nearly all actives have a fitted effect of over 55% in size
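Cytotoxicity was measured by CellTiter-Glo ATP luminescence after 48 or 72 h compound exposure at 37 °C. Mouse NIH 3T3 fibroblasts were seeded at 400 cells/well and dosed by 23 nL pin transfer.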
SNCA expr inh: reduces expression of the alpha-synuclein gene; HEK-293 SNCA-luciferase knock-in, luminescence, 24 h; 140,000 compounds, 0.17% hits; Potency, µM (titrated, usually from 57.2 µM), most hits filed as inhibitors; further: nearly all actives have a fitted effect of over 45% in size
Luciferase inh: blocks purified firefly luciferase enzyme activity; P08659; purified P. pyralis luciferase, luminescence, biochemical; Potency, µM (doses to about 115 µM), most hits filed as inhibitors; 76,000 compounds, 2.5% hits; further: nearly all actives have a fitted effect of over 65% in size
Target sequence (P08659 whole entry, looked up): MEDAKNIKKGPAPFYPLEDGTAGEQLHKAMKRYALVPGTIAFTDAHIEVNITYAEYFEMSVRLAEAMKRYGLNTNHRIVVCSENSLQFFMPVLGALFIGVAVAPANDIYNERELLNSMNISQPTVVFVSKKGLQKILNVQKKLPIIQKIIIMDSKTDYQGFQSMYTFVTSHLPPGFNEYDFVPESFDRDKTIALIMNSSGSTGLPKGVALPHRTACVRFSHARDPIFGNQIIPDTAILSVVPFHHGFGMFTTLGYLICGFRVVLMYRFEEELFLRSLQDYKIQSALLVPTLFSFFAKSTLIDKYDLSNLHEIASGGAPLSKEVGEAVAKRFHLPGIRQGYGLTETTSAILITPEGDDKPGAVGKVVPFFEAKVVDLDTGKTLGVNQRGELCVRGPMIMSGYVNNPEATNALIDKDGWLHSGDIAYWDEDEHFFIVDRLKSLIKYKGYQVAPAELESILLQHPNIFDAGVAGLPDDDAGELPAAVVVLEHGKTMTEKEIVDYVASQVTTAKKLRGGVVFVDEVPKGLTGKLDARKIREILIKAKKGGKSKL
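Purified P. pyralis luciferase (10nM final) in 50mM Tris acetate pH 7.5, 10mM Mg acetate, 0.01% Tween-20, 0.05% BSA with 10uM D-luciferin and 10uM ATP. Compounds titrated qHTS. Luminescence imaged on CCD.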
NPR1 antag: human Npr1 receptor antagonism | HEK293 hNpr1 GloSensor cGMP, ANP-stimulated luminescence | Potency, µM (titrated, usually from 46.3 µM), actives largely listed as inhibitors | 76,000 compounds, 1.6% hits | AID 1347048; calls by dose curve; further: nearly all actives have a fitted effect of over 60% in size
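Compound pre-incubated 30 min at room temperature on GloSensor-loaded HEK293 cells stably carrying hNpr1 and the pGS-40F cGMP biosensor. Stimulation uses hNppA at 0.1 nM final; luminescence is taken at baseline and 20 min post-agonist.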
Npr1 antag conf: hNpr1 antagonism, confirmation assay. AID 1347044. 1,400 compounds, 76% hits. Potency, µM (series often up to 57.6 µM), actives largely listed as inhibitors. shares compounds with NPR1 antag. HEK293 hNpr1 cGMP GloSensor luminescence, ANP-stimulated; calls by dose curve; further: nearly all actives have a fitted effect of over 70% in size
Npr2 selectivity: selectivity test of Npr1 antagonists against human Npr2; HEK293 hNpr2 GloSensor cGMP luminescence, CNP-stimulated; Potency, µM (top dose mostly 57.6 µM), most hits filed as inhibitors; shares compounds with NPR1 antag; 1,400 compounds, 67% hits; calls by dose curve; further: nearly all actives have a fitted effect of over 70% in size
FLuc counter: counter-screen for Npr1 antagonists: firefly luciferase inhibitors. shares compounds with NPR1 antag. purified FLuc enzyme, luminescence, Km substrate. Potency, µM (doses to about 57.6 µM), hits mostly inhibitors. 1,400 compounds, 0.7% hits
GloSensor ctrl: counter-screen for Npr1 antagonists: GloSensor control cell line | shares compounds with NPR1 antag | 1,400 compounds, 69% hits | AID 1347051 | HEK293 GloSensor cGMP, SNP-stimulated, luminescence | Potency, µM (series often up to 57.6 µM), hits mostly inhibitors; calls by dose curve; further: nearly all actives have a fitted effect of over 70% in size
A number is an active result; – = inactive; ? = inconclusive; · = no result given; [ ] = dose if it differs, or a comment. Unless noted, the call rests on the fitted dose curve; in most records, active means well fitted curve in the direction sought with a large enough effect; inconclusive means small, poorly fitted or top-dose-only effect, or another doubt; inactive means no such curve, though single readings can be large; an effect the other way counts as inactive or inconclusive.

SMILES	HEK293 viab	HEK293 tox	NIH3T3 tox	SNCA expr inh	Luciferase inh	NPR1 antag	Npr1 antag conf	Npr2 selectivity	FLuc counter	GloSensor ctrl
COc1cccc(-c2noc(CC3CCN(C(=O)c4ccc(N(C)C)cc4)CC3)n2)c1	–	?	–	–	–	10µM	13.7µM	15.3µM	–	10.9µM
CCC[C@H]1CN(C(=O)c2ccccc2Cc2ccc(C)cc2)C[C@@H]1N	–	?	89.1µM	–	–	–	?	?	–	–
O=C(c1cccs1)N1CCC2(CC1)CC(Cc1ccc(F)cc1)CCO2 (stereo not given)	–	?	?	–	–	11µM	27µM	27µM	–	27µM
Cc1ccc(OCCC2CCN(C(=O)C(C)C)C2)cc1 (stereo not given)	–	?	?	–	?	?	·	·	·	·
COc1ccc(C(=O)N2CCC(n3cc(-c4nc(-c5ccccc5)no4)nn3)CC2)cc1	–	?	?	–	–	?	21.7µM	24.3µM	–	21.7µM
O=C(Nc1cccc(C(F)(F)F)c1)c1nc2c(o1)CCN(Cc1ccccc1F)CC2	–	63µM	50µM	–	–	?	?	?	–	?
CN(C)c1cccc(C(=O)Nc2ncc(-c3cccc(F)c3)c3c2OCC3)c1	–	?	?	?	–	–	·	·	·	·
O=C(NCCc1ccccc1F)c1ccc2oc(-c3ccnc(Cl)c3)nc2c1	–	–	–	–	·	·	·	·	·	·
CC(C)C(=O)N1CCc2[nH]nc(C(=O)NCCCc3ccccc3)c2C1	–	?	?	–	–	–	·	·	·	·
O=C(c1ccc(F)c(Cl)c1)N1CCC(n2cc(-c3nc(-c4ccccc4)no3)nn2)CC1	–	?	?	–	–	12.6µM	24.3µM	21.7µM	–	21.7µM
CN(C/C=C/c1ccccc1)C(=O)c1ccc(C2CCCNC2)cc1 (stereo not given)	–	?	?	–	–	–	·	·	·	·
CC(=O)Nc1ccc([C@H]2OCC(=O)N(Cc3ccc(F)cc3)[C@@H]2CO)cc1	–	–	–	–	–	–	·	·	·	·
O=C(Cc1c[nH]c2ncc(-c3ccccc3Oc3ccccc3)cc12)NCc1cccnc1	–	?	?	?	–	28.2µM	22.2µM	22.2µM	–	19.8µM
CC(C)c1noc(C2Cc3ccccc3N2C(=O)CCn2cnnn2)n1 (stereo not given)	–	–	–	–	–	–	·	·	·	·
COc1ccc(C(=O)Nc2cccc(OCc3cc(=O)n4c5c(sc4n3)CCCC5)c2)cc1	–	·	·	–	·	·	·	·	·	·
COc1ccc(-c2nnc(C[C@@H]3C[C@@H](C(C)C)[C@H](CNC(=O)c4ccc(F)cc4)C=C3C)o2)cc1	?	?	?	?	–	?	?	–	–	?
Clc1cccc(-c2cnc([C@@H]3COCCN3Cc3cnc4ccccc4c3)[nH]2)c1	–	63µM	79µM	–	–	28µM	?	?	–	?
CCOC(=O)c1ccc(CNC(=O)N2CCC3(CC2)CN(c2ccccc2)C3=O)cc1	–	?	?	–	–	?	?	?	–	?
COc1ccc(-c2cnc3n[nH]c(-c4sccc4C)c3n2)cc1	–	?	?	–	–	–	·	·	·	·
CCn1cc(CN(C)C(=O)c2ccc3c(c2)C(O)CCCCCN3C)c(C)n1 (stereo not given)	–	?	?	–	–	?	·	·	·	·
CC1(COc2cccnc2)COc2ccc(C(=O)NCc3ccc(F)cc3)cc2N1 (stereo not given)	?	56µM	?	?	–	35µM	31µM	31µM	–	25µM

Screening results deposited in PubChem BioAssay by National Center for Advancing Translational Sciences (NCATS).
